We go through 72 compounds from ChEMBL document CHEMBL3988442, “University of Dundee, Small-Polar-MMV Screening Library” (2021).

Screen size: about 69,000 compounds; about 420 (0.61%) showed an effect of 50% or more. The sample as a whole holds a higher share of strong results than the screen did.

The assay deals with T1, Histidine--tRNA ligase (Leishmania infantum) (UniProt A4I591).
T1 sequence (whole entry): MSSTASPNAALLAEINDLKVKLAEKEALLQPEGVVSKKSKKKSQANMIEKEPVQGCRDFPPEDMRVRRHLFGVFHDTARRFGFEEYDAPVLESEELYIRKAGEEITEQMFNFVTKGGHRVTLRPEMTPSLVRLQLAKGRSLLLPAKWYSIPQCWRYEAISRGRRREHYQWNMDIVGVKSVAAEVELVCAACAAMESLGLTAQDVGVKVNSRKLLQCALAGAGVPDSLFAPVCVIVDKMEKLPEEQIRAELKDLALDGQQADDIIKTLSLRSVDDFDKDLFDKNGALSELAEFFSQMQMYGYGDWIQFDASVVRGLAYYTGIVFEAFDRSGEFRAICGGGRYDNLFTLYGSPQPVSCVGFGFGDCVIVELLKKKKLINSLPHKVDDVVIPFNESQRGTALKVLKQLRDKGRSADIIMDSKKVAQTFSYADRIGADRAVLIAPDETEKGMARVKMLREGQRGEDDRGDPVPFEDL
The assay is described as follows: Leishmania infantum Histidine tRNA synthetase (LdHisRS). Type of assay: functional. Also noted: scale not given: in the data most compounds retested in dose-response had high values. Particulars: 30 µM.
Regarding `Cn1cc(C(=O)N2CCN(c3ccccc3)CC2)ccc1=O`, the Percent Effect was 11%. Consider `CNC(=O)N1CCC2(CC1)CC[C@@]1(C(=O)NC)CN(S(C)(=O)=O)C[C@@H]21`, for which the Percent Effect was determined as 9.72%.

As to `CCc1cnc(N2C[C@H](OCc3csc(C)n3)[C@H]3COC[C@H]32)nc1`, the Percent Effect was 20.7%.

Turning to `CCc1ccc(NC(=O)N2C[C@H]3CC[C@@]4(N=C(C)N(C)C4=O)[C@H]3C2)cc1`, the Percent Effect came out at 24.7%.

`Cn1nc2c(cc1=O)CN(Cc1nc(-c3ccccn3)no1)CC2`: the Percent Effect came out at 99.1%.

Take `O=C(c1cscn1)N1CCO[C@H]2[C@@H](Oc3ccccn3)CC[C@@H]21`: the Percent Effect is 7%. In the case of `Cc1cc(CN2CCc3nn(C)c(=O)cc3C2)no1` it was 45.5%; in that of `Cn1nc2c(cc1=O)CN(Cc1nnc(-c3ccco3)o1)CC2`, 76.6%. In the case of `CS(=O)(=O)c1ccc(OCCCN2CCc3cncnc3C2)cc1` it was 12.5%; in that of `c1ccc(Cn2cc(CNCC3CCCN3c3cccnn3)cn2)cc1` (configuration not stated), 53%. In the case of `Cn1c(NCCN2CCCCCC2)c(C#N)c(=O)n(C)c1=O` it was 24.7%; in that of `Cn1cc(NC(=O)Nc2ccccn2)cc(Cl)c1=O`, 121%; in that of `CCn1nc(C)c(CN(CCOC)C(=O)c2cnc(C)nc2O)c1C`, 20%.

Consider `Cc1nc[nH]c1CN1CCN(C(=O)CN2CCCC2)[C@H]2CS(=O)(=O)C[C@H]21`, for which the Percent Effect worked out at 15.6%. With `O=C(c1ccco1)N1C[C@@H]2[C@@H](C1)OCC(=O)N2Cc1cccnc1`, the Percent Effect amounted to 20.4%. In the case of `Cn1cc(CN2CC[C@@H]3[C@H]2CCC(=O)N3c2ccccc2)cn1`, the Percent Effect is 5.56%. In the case of `Cc1cn2nc(N(C)C3CCCN(c4cccnn4)C3)sc2n1` (configuration not stated), the Percent Effect amounted to 65.5%. In the case of `CCCn1nc2c(cc1=O)CN(Cc1cc(C)on1)CC2` it was 55.8%.

On to `Clc1cc(NCc2nccs2)nc2[nH]ccc12`, for which the Percent Effect was 22.9%. In the case of `CCS(=O)(=O)Nc1ccc2c(c1)C1(CCOCC1)CN2C` it was 51.5%; in that of `Cc1nnsc1CN1C[C@H]2CC[C@@H]1CN(Cc1ccc(F)cc1)C2`, 8.33%.

On to `COc1cccc(CNc2nc(N3CCOCC3)ns2)c1OC`, for which the Percent Effect was 13.5%. For the compound `CO[C@@H]1CN(S(=O)(=O)c2cn(C)cn2)[C@@H]2CCCO[C@@H]21`, the Percent Effect turned out to be 17.2%. In the case of `O=C(O)[C@]12CCCN(Cc3cccs3)C[C@H]1CN(c1ncccn1)C2` it was 22.2%. As to `Cc1ccc(N2CC[C@@H]3[C@@H]2CCN3C(=O)c2cscn2)nn1`, the Percent Effect is 7.89%. As for `O=C1CC(c2cccc(Cl)c2)c2snc(C(=O)O)c2N1` (configuration not stated), the Percent Effect was determined as 1.72%. With `Cc1cccc(CN2C[C@@H]3CN(C(=O)NC(C)C)C[C@@H]3C2=O)c1`, the Percent Effect amounted to 12.3%. Regarding `Cc1nn(C)cc1NC(=O)CC1CCN(CCc2ccccc2)CC1`, the Percent Effect is 5.67%. In the case of `Cc1nnc(SC2CCN(c3sccc3C#N)C2=O)[nH]1` (configuration not stated) it was 12.2%. In the case of `Cc1noc(C)c1CNc1ccc2nc(C3CC3)sc2c1` it was 75.9%.

`Cc1cc2nc(SCC(=O)N3CCCC3)n(-c3ccccc3)c(=O)c2[nH]1`: the Percent Effect stood at 51.4%. In the case of `CO[C@@H]1CC[C@H]2[C@H]1OCCN2C(=O)c1ccc(C)nc1` it was 7.02%; in that of `NC(=O)CS(=O)(=O)Cc1csc(-c2ccc(F)cc2)n1`, 16.9%. In the case of `Cc1cnc(CNCc2cnc(-c3ccccc3C)s2)cn1` it was 11.7%; in that of `CCCc1nc(CNC2(c3nccs3)CCCC2)cs1`, 15.1%.

As to `Cc1nccn1CCCn1cncc1-c1ccc2c(c1)CC(C)N2C` (configuration not stated), the Percent Effect turned out to be 65.8%. As for `O=C1CCC(C(=O)Nc2ccc(=O)n(Cc3ccccc3Cl)c2)N1` (configuration not stated), the Percent Effect is 20.5%. In the case of `O=C(c1ccnnc1)N1C[C@H]2CN(Cc3cccc(F)c3)C(=O)[C@H]2C1` it was 0.917%; in that of `NCC1Cc2cccc(-c3nccc(N4CCC(O)CC4)n3)c2O1` (configuration not stated), 34.3%. With `Cc1noc(CN2C[C@H]3CC[C@@H]2CN(C2Cc4ccccc4C2)C3)n1`, the Percent Effect stood at 20.4%. Regarding `c1csc(N2[C@H](Cn3cncn3)C[C@@H]3CNCC[C@@H]32)n1`, the Percent Effect is -6.84%. For the compound `Cc1nn(C)c(C)c1CCn1cncc1-c1ccc2c(c1)CC(C)N2C` (configuration not stated), the Percent Effect was determined as 53.7%. In the case of `CCC(=O)NCC(=O)Nc1c(C)cnn1Cc1cc(F)ccc1F` it was 14.5%. In the case of `CS(=O)(=O)NCC1CCCN(C(=O)Nc2cccc3ccccc23)C1` (configuration not stated) it was 33%. `Cn1cc(NC(=O)Nc2cccc3cccnc23)ccc1=O`: the Percent Effect worked out at 114%.

Regarding `Cn1nc2c(cc1=O)CN(c1ncnc3ccsc13)CC2`, the Percent Effect was 100%. For the compound `Cc1ncsc1CN1CC[C@H]2OCC[C@@]2(C(=O)NC(C)C)C1`, the Percent Effect worked out at -0.971%. In the case of `Cc1ccoc1C(=O)N1CCO[C@H]2[C@H](OCC3CCOCC3)CC[C@@H]21`, the Percent Effect was determined as 7.55%. For `Cc1cccc(C)c1OCC(=O)Nc1cccn(C)c1=O`, the Percent Effect stood at 21%. With `Cc1oncc1C(=O)N[C@@H]1CN(c2ncccn2)C[C@@H]2CCCO[C@@H]21`, the Percent Effect is 20%. In the case of `Cc1cccc(S(=O)(=O)N2CC[C@H]3CO[C@H](CN(C)C)[C@H]3C2)c1`, the Percent Effect was 0.917%. In the case of `CN(C)S(=O)(=O)N1CC[C@]2(O)CCN(CCc3cccc(F)c3)C[C@@H]2C1` it was 43.4%; in that of `COCc1nc2cc3c(cc2c(=O)o1)OCCCO3`, 15.7%; in that of `COc1ccc(NC(=O)N(C)Cc2ccco2)cn1`, 16%.

As to `CC(=O)N1CC[C@H]2CC(=O)N(CCc3c[nH]cn3)CC[C@H]2C1`, the Percent Effect amounted to 9.46%. Take `O=C(CN1CCN(c2ncccn2)[C@@H]2CS(=O)(=O)C[C@@H]21)N1CCCCC1`: the Percent Effect turned out to be -8.22%. In the case of `CC(C)NC(=O)N1CC[C@H]2[C@H]1CCN2c1ncccn1` it was 15.4%.

As to `CC(C)(C)CC(=O)N1CC[C@H]2NC(=O)N(Cc3ccccc3)C(=O)[C@H]21`, the Percent Effect is 30.6%.

`COc1ccc(C2CC(=O)Nc3nc(N4CCOCC4)sc32)cc1` (configuration not stated): the Percent Effect is 105%. In the case of `CN(Cc1cccs1)C(=O)c1ccc(=O)n(C)c1` it was 11.3%; in that of `CCc1nc(CN2CCOC(CNc3cccnn3)C2)cs1` (configuration not stated), 24.6%; in that of `c1coc(-c2[nH]c3ncccc3c2CN2CCCOCC2)c1`, 30.4%. In the case of `Cc1noc(C(C)Nc2ccc3c(c2)CCC3)n1` (configuration not stated) it was 9.38%.

In the case of `Fc1cccc(CN2CCC(c3cc4ncccc4cn3)CC2)c1F`, the Percent Effect was 29.6%.

As for `Cc1nnc(N2CCc3cncnc3C2)c(C#N)c1C`, the Percent Effect turned out to be 65.3%.

For `CN(CCCN1CCCCCC1)C(=O)c1ccccc1NCC(=O)O`, the Percent Effect was found to be 50.6%.

As for `CCN(CC)CCNC(=O)CCc1c(C)nn(-c2ccc(Cl)cc2)c1C`, the Percent Effect is 7.92%. Regarding `Fc1cnc(N2C[C@@H]3C[C@@H](c4nc(C5CC5)cs4)O[C@@H]3C2)nc1`, the Percent Effect was 7.55%. In the case of `COCc1csc(NC(=O)NCc2ccsc2)n1` it was 14.3%. In the case of `CCn1nnc2c1C(COCC(=O)N(C)C)CN(Cc1ccoc1)C2` (configuration not stated) it was 5.66%; in that of `COc1ccc(CNCC2CCN(c3ccccc3OC)C2)cc1O` (configuration not stated), 16.1%. With `Cc1noc([C@H]2C[C@H]3OCC[C@H]3N(S(C)(=O)=O)C2)n1`, the Percent Effect turned out to be -20.2%.
